The list is not random: actives were taken first. Their share in the collection is about 18%.
Six1-Eya2 blk: blocks human Six1 binding to Eya2. activity change, % (no concentration beside the values). Q15475+O00167. 360,000 tested, 0.56% active. AlphaScreen GST-Six1/His-Eya2 binding, biochemical; stronger effect = lower value; in the data active = activity change below about -65%; inconclusive = mostly about -30% to -63%
Target sequence (O00167 whole entry, looked up): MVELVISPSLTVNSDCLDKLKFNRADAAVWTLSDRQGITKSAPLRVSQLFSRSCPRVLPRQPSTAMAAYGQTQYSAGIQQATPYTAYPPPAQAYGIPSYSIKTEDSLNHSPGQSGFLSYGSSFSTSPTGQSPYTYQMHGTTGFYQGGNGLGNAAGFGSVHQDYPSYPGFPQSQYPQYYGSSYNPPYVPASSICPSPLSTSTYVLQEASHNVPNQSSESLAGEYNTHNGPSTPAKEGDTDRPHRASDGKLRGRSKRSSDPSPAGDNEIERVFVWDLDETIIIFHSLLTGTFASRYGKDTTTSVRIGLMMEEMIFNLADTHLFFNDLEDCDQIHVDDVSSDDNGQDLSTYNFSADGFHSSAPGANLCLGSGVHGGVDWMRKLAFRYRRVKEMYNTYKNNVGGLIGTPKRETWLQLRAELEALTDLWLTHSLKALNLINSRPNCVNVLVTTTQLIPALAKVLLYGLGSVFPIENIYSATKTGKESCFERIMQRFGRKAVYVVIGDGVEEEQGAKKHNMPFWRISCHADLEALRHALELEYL
Target sequence (Q15475 whole entry, looked up): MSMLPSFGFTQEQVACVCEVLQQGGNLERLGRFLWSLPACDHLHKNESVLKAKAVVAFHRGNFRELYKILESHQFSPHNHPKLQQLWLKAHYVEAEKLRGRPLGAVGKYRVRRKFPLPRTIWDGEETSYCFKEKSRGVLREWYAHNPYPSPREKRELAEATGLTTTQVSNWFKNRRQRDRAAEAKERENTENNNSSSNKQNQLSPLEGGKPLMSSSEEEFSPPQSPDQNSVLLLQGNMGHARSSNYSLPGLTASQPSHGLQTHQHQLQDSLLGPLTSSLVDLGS
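Compounds are tested against tagged Six1 and Eya2 proteins bridged by glutathione donor and nickel acceptor beads; after a one-hour incubation at 37 °C without light, AlphaScreen emission is recorded.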
DT40 TDP1 CPT: DT40-hTDP1 cell growth loss with CPT; chicken DT40 Tdp1-/-;hTDP1 cells + 20 nM CPT, ATP luminescence, 48 h; Potency, µM (titrated, usually from 46.2 µM), actives largely listed as inhibitors; 420,000 tested, 12% active; also: nearly all actives have a fitted effect of over 55% in size
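Chicken DT40 Tdp1-/- cells stably complemented with human TDP1 were seeded at 400 cells/well in medium containing 20 nM camptothecin, exposed to pin-transferred compounds, and grown at 37 °C for at least 48 hr. Viability was read as ATP luminescence.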
TDP1 block: blocks human tyrosyl-DNA phosphodiesterase 1; Potency, µM (series often up to 130 µM), actives largely listed as inhibitors; 350,000 tested, 0.28% active; Q9NUW8; recombinant TDP1, AlphaScreen DNA substrate cleavage; also: nearly all actives have a fitted effect of over 40% in size
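Steps: enzyme plus compound, 15 min RT; add biotin/phosphotyrosine-FITC oligonucleotide (15 nM final), react 5 min; add donor/acceptor beads (10 ug/ml final), 10 min; read AlphaScreen. Tdp1 at 1 nM final.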
IL1B secr inh: inflammasome signaling inhibition, IL-1 beta readout | THP-1 LPS/ATP IL-1B secretion, AlphaLISA, 16 h; stronger effect = lower value | AID 743279 | 360,000 tested, 4.7% active | activity change, % at 57.5 µM; in the data active = activity change below about -50%; inconclusive = mostly about -30% to -49%
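THP-1 cells pretreated 1 hr with compounds (up to 57.5 uM final), then stimulated with LPS (250 ng/mL final) plus ATP (1.25 mM final); secreted IL-1B measured by AlphaLISA after 16 hr, decreased signal indicating inhibition.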
TDP1 cell noCPT: qHTS for Inhibitors of human tyrosyl-DNA phosphodiesterase 1 (TDP1): qHTS in cells in absence of CPT. DT40 Tdp1-/- hTDP1 cells, no CPT, ATP luminescence, 48 h. Potency, µM (doses to about 46.2 µM), most hits filed as inhibitors. 420,000 tested, 15% active. AID 686978, 2013; also: nearly all actives have a fitted effect of over 55% in size
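DT40 Tdp1-/-;hTDP1 cells, no CPT (DMSO vehicle only), 400 cells/well; compounds pin-transferred; ≥48 hr, 37 °C; CellTiter-Glo 30 min RT dark, luminescence read.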
CtBP-E1A blk: CtBP/E1A binding inhibition | 340,000 tested, 0.49% active | activity change, % (no concentration beside the values) | AlphaScreen GST-E1A/His-CtBP binding, 1536-well; stronger effect = lower value | AID 651724; in the data active = activity change below about -65%; inconclusive = mostly about -30% to -63%
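AlphaScreen with 125 nM GST-E1A and 125 nM His-CtBP (5X stocks) in Tris pH 8.0, 300 mM NaCl, BSA, Tween 20, TCEP. Compounds preincubated 2 h at 37 deg C, then glutathione donor/nickel acceptor beads added for 1 h at 37 deg C in dark.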
Numbers stand for hits; ! = not confirmed by another sample. Unless noted, calls follow the shape of the dose curve; as a rule, active = well fitted curve in the direction sought with a large enough effect; inconclusive = small, poorly fitted or top-dose-only effect, or another doubt; inactive = no such curve, though single readings can be large; an effect the other way counts as inactive or inconclusive.

For O=C(Oc1c(Br)cc([N+](=O)[O-])cc1Br)c1cccnc1 the results were Six1-Eya2 blk inactive, DT40 TDP1 CPT 18µM, TDP1 block inactive, IL1B secr inh inactive, TDP1 cell noCPT inconclusive and CtBP-E1A blk inactive.
CCOc1ccccc1N(CC)C(=O)c1cc2c(=O)n(CC)c3ccccc3c2s1 was read as DT40 TDP1 CPT 15µM, TDP1 block inactive and TDP1 cell noCPT 16µM.
Screening Nc1ccc(CNC(=O)c2cc3cc(Cl)ccc3nc2N)cc1 returned Six1-Eya2 blk inactive, DT40 TDP1 CPT inconclusive, IL1B secr inh inactive, TDP1 cell noCPT inconclusive and CtBP-E1A blk inactive.
COc1ccc2c(c1)c1c(c(=O)n(-c3cccc(Cl)c3)c(=O)n1CC(=O)N1CCCC1)n2C was read as DT40 TDP1 CPT 23µM, TDP1 block inactive and TDP1 cell noCPT inconclusive.
CNC(=S)N/N=C/c1c(C(=O)OC)cnn1-c1ccc(F)cc1F was read as Six1-Eya2 blk inactive, DT40 TDP1 CPT inconclusive, TDP1 block inactive, IL1B secr inh inactive, TDP1 cell noCPT 16µM and CtBP-E1A blk inactive.
For COc1cccc(C(=O)N(Cc2ccc3c(c2)OCO3)Cc2nc3ccccc3c(=O)[nH]2)c1 the results were Six1-Eya2 blk inactive, DT40 TDP1 CPT inconclusive, TDP1 block inactive, IL1B secr inh inactive, TDP1 cell noCPT inactive and CtBP-E1A blk inactive.
`CCNc1nnc(SCC(=O)c2c(N)n(C3CC3)c(=O)[nH]c2=O)s1` gave Six1-Eya2 blk inactive, DT40 TDP1 CPT inactive, TDP1 block inactive, IL1B secr inh inactive and TDP1 cell noCPT inactive.
Screening COc1ccccc1CNC(=O)CCC1N=C2c3ccccc3N=C(SCC(=O)Nc3ccc(F)cc3)N2C1=O (stereo not given) returned DT40 TDP1 CPT inactive, TDP1 block inactive and TDP1 cell noCPT inactive.
CC(C)NC(=O)N1CCCC2(CCN(C(=O)c3cccc(F)c3)CC2)C1 was read as DT40 TDP1 CPT inactive and TDP1 cell noCPT inactive.
COc1ccccc1C(=O)N1CCCN(C(=O)c2ccccc2OC)CC1 was read as Six1-Eya2 blk inactive, DT40 TDP1 CPT inactive, TDP1 block inactive, IL1B secr inh inactive, TDP1 cell noCPT inactive and CtBP-E1A blk inactive.
For O=C(CN1C(=O)NC2(CCCC2)C1=O)Nc1cc(C(F)(F)F)ccc1N1CCCCC1 the results were Six1-Eya2 blk inactive, DT40 TDP1 CPT inconclusive, IL1B secr inh -72.0, TDP1 cell noCPT inactive and CtBP-E1A blk inactive.
For Cc1cc(C(=O)Nc2ccccc2)c(C)o1 the results were Six1-Eya2 blk inactive, DT40 TDP1 CPT inactive, TDP1 block inactive, IL1B secr inh inactive, TDP1 cell noCPT inconclusive and CtBP-E1A blk inactive.
Screening COc1ccccc1-c1cccc(-c2nc(C(=O)Nc3nccs3)cc3c2[C@@H](CCO)N(C(C)=O)C3)c1 returned Six1-Eya2 blk inconclusive, DT40 TDP1 CPT inconclusive, IL1B secr inh inactive, TDP1 cell noCPT inconclusive and CtBP-E1A blk inactive.
For CSC(=NC(C)c1ccccc1)NS(=O)(=O)c1cccs1 (stereo not given) the results were Six1-Eya2 blk inactive, DT40 TDP1 CPT inactive, TDP1 block inactive, IL1B secr inh inactive, TDP1 cell noCPT inconclusive and CtBP-E1A blk inactive.
For Cc1ccc(Cl)cc1-c1cc(C(=O)NCC2CCCCC2)[nH]n1 the results were Six1-Eya2 blk inactive, DT40 TDP1 CPT inconclusive, IL1B secr inh -51, TDP1 cell noCPT 18µM and CtBP-E1A blk inactive.
Screening O=C(c1cccs1)c1coc2ccc(O)c(CN(CCO)CCO)c12 returned Six1-Eya2 blk inactive, DT40 TDP1 CPT inconclusive, TDP1 block inactive, IL1B secr inh inactive, TDP1 cell noCPT inactive and CtBP-E1A blk inactive.
O=C(Nc1cccc(F)c1)N1CC=C(c2ccc(Cl)cc2)CC1 was read as Six1-Eya2 blk inactive, DT40 TDP1 CPT inconclusive, TDP1 block inactive, IL1B secr inh inconclusive, TDP1 cell noCPT inconclusive and CtBP-E1A blk inactive.
Cc1ccc(Cn2ncc3c(N4CCCC4)ncnc32)cc1 was read as Six1-Eya2 blk inactive, DT40 TDP1 CPT inconclusive, TDP1 block inactive, IL1B secr inh inactive, TDP1 cell noCPT inconclusive and CtBP-E1A blk inactive.
O=C(N/N=C/C=C/c1ccco1)c1ccncc1 was read as Six1-Eya2 blk inactive, DT40 TDP1 CPT inactive, TDP1 block inactive, IL1B secr inh inactive, TDP1 cell noCPT inactive and CtBP-E1A blk inactive.
`CCOc1ccc(CCNC(=O)CS(=O)Cc2nc(-c3ccc(C)cc3)oc2C)cc1OCC` (stereo not given) gave Six1-Eya2 blk inactive, DT40 TDP1 CPT 16.4µM!, TDP1 block inactive, IL1B secr inh inactive and TDP1 cell noCPT inconclusive.
`CCc1ccccc1Nc1nn2c(=O)c3ccc(C(=O)NCc4cccs4)cc3nc2s1` gave DT40 TDP1 CPT inconclusive and TDP1 cell noCPT 21µM.
Screening Nc1cc(-c2cccc(Br)c2)nn1Cc1ccccc1 returned Six1-Eya2 blk inactive, DT40 TDP1 CPT inconclusive, TDP1 block inactive, IL1B secr inh inactive, TDP1 cell noCPT inconclusive and CtBP-E1A blk inactive.
`O=C(C1CCCN(Cc2cc(Br)ccc2O)C1)N1CCCCC1` (stereo not given) gave Six1-Eya2 blk inactive, DT40 TDP1 CPT inactive, IL1B secr inh inactive, TDP1 cell noCPT inconclusive and CtBP-E1A blk inactive.
`CCCC(=O)OCC(=O)Nc1ccc(OC(F)F)cc1` gave Six1-Eya2 blk inactive, DT40 TDP1 CPT inactive, TDP1 block inactive, IL1B secr inh inactive, TDP1 cell noCPT inactive and CtBP-E1A blk inactive.
Screening CC(=O)C1=C(O)C(=O)N(c2ccccn2)C1c1ccccc1[N+](=O)[O-] (stereo not given) returned Six1-Eya2 blk inactive, DT40 TDP1 CPT inconclusive, IL1B secr inh inactive, TDP1 cell noCPT 16µM and CtBP-E1A blk inactive.
